# This is part of a sample that, as a whole, favours compounds with a hit. Of some 83,000 tested, about 20% had one in any assay.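 Percent growth is the endpoint: 0 to 100 indicates growth inhibition (40 means 60% inhibition), 0 means no net growth, and negative values indicate cell death.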 Unmarked numbers belong to inactive results. Active and inactive are the calls of the source. The calls were made as follows: active = growth percent below 10; inactive = the rest.
# Key:
# Test in all cases: NCI-60 one-dose screen, 48 h (100 = growth as untreated, 0 = no growth, -100 = all killed)
# Details in all cases: 10 µM unless noted
# SR leukemia = system: SR leukemia
# RPMI-8226 leukemia = system: RPMI-8226 leukemia
# OVCAR-8 ovarian = system: OVCAR-8 ovarian
# OVCAR-5 ovarian = system: OVCAR-5 ovarian
# OVCAR-4 ovarian = system: OVCAR-4 ovarian
# SK-OV-3 ovarian = system: SK-OV-3 ovarian
# IGROV1 ovarian = system: IGROV1 ovarian
# OVCAR-3 ovarian = system: OVCAR-3 ovarian
# HS 578T breast = system: HS 578T breast
# NCI/ADR-RES ovarian = system: NCI/ADR-RES ovarian
# T-47D breast = system: T-47D breast
# BT-549 breast = system: BT-549 breast
# MDA-MB-435 melanoma = system: MDA-MB-435 melanoma
# HCT-116 colon = system: HCT-116 colon
# HCC-2998 colon = system: HCC-2998 colon
# KM12 colon = system: KM12 colon
# MCF7 breast = system: MCF7 breast
# SW-620 colon = system: SW-620 colon
Structure (SMILES),growth (SR leukemia),growth (RPMI-8226 leukemia),growth (OVCAR-8 ovarian),growth (OVCAR-5 ovarian),growth (OVCAR-4 ovarian),growth (SK-OV-3 ovarian),growth (IGROV1 ovarian),growth (OVCAR-3 ovarian),growth (HS 578T breast),growth (NCI/ADR-RES ovarian),growth (T-47D breast),growth (BT-549 breast),growth (MDA-MB-435 melanoma),growth (HCT-116 colon),growth (HCC-2998 colon),growth (KM12 colon),growth (MCF7 breast),growth (SW-620 colon)
C=C(C)[C@@H]1CC[C@]2(C(=O)N3CCOCC3)CC[C@]3(C)[C@H](CC[C@@H]4[C@@]5(C)C/C(=C/c6ccncc6)C(=O)C(C)(C)[C@@H]5CC[C@]43C)[C@@H]12,34.7%,4.12% (active),55.6%,93.3%,49.4%,73.9%,71.1%,52.4%,74.5%,72.3%,26.5%,73.4%,62.3%,32.4%,58.7%,52.2%,–,–
COc1cc2ncnc(Nc3ccc(F)c(Cl)c3)c2cc1OCC(=O)N1CCN(c2ccccc2)CC1,84.4%,83.6%,93.5%,75%,85.7%,96%,48.9%,87.8%,93.9%,80.5%,77.4%,106%,95.6%,67.7%,97.8%,102%,90%,–
CC(=O)/C(=C\c1c(-c2ccccc2)[nH]c2ccccc12)S(C)(=O)=O,-25.2% (active),-32.2% (active),40.9%,78.3%,-29.6% (active),35.9%,54.1%,-54.6% (active),3.31% (active),-19.5% (active),1.27% (active),4.06% (active),-42.7% (active),21.2%,36.8%,4.04% (active),6.97% (active),–
Cc1c2cnccc2c(C)c2c1c1cc(C#N)ccc1n2C,0.777% (active),-22.9% (active),6.24% (active),-15% (active),-39.4% (active),-3.17% (active),-11.4% (active),-7.57% (active),-18% (active),-9.81% (active),-1.04% (active),-62% (active),-57.6% (active),-22.9% (active),-68.7% (active),2.89% (active),-12.2% (active),–
O=C1/C(=C/c2ccccc2Br)COc2ccc(O)cc21,10.3%,1.71% (active),55.5%,91.9%,77.8%,128%,78.6%,54.5%,70.5%,46.9%,83.7%,–,40.9%,18.6%,100%,23.9%,9.13% (active),18.3%
COc1cc(C2c3cc(OC(C)=O)c(OC)cc3CC3C(=O)OCC32)ccc1OC(C)=O (stereo unspecified),108%,93.1%,111%,93.9%,99.2%,111%,111%,121%,123%,106%,103%,99.6%,118%,98.2%,104%,117%,101%,–
CC1=NC2=Nn3c(c4cnn(-c5ccccc5)c4n/c3=N\N)NN2C(c2ccccc2)=C1,99.6%,98.3%,101%,90%,94.7%,98%,61.8%,90.2%,80.5%,97.5%,94.1%,95.4%,92.3%,99.3%,99.2%,92.9%,87.8%,–
CC/C=C\C[C@H](O)C/C=C1/C(=O)C=C[C@@H]1C/C=C\CCCC(=O)N(C)C,6.2% (active),4.43% (active),2.8% (active),19.2%,43.9%,21.8%,11.5%,8.73% (active),16.4%,16.7%,10.7%,-34.8% (active),-18.1% (active),-63.4% (active),-90.7% (active),-51.3% (active),7.79% (active),–
O=C(O)CCN1C(=O)/C(=C/C(Cl)=C/c2ccccc2)SC1=S,6.86% (active),-8.3% (active),22.8%,57.8%,28.7%,94%,22.6%,2.92% (active),33.8%,11.3%,28.8%,–,-63.4% (active),-19% (active),4.75% (active),–,15.7%,7.78% (active)
CC(C)(Sc1cc(C(C)(C)C)c(OC(=O)CCCC(=O)O)c(C(C)(C)C)c1)Sc1cc(C(C)(C)C)c(OC(=O)CCCC(=O)O)c(C(C)(C)C)c1,61.6%,21.9%,36%,76.2%,79.6%,91.5%,36.6%,21.1%,57%,70%,49.5%,39.8%,27.8%,15.9%,22.1%,10.9%,30%,–
CSc1oc(C)nc1[P+](c1ccccc1)(c1ccccc1)c1ccccc1,30.6%,6.31% (active),60.1%,83.1%,34.6%,57.7%,60.6%,36.9%,55%,106%,8.57% (active),–,41%,33.4%,42.8%,23%,23.5%,65.1%
Oc1c(Br)cc(Br)c2ccc(Cn3cc(-c4ccccc4C(F)(F)F)nn3)nc12,2.33% (active),45.4%,92.9%,100%,79.4%,116%,107%,51.5%,105%,105%,83.8%,107%,93.1%,49.1%,110%,100%,–,–
NC(=O)c1c(NC(=O)c2ccc3ccccc3c2)sc2c1CCC(=O)C2,8.41% (active),-12.1% (active),46.1%,74.7%,5.13% (active),104%,42.7%,23%,49.6%,85.3%,33.4%,–,92.8%,7.15% (active),–,–,52.6%,14.3%
COc1ccc(/C=C/C(=O)c2ccc(Nc3ccnc4cc(Cl)ccc34)cc2)cc1,-72.4% (active),-32% (active),97.9%,89.2%,96.6%,111%,93.7%,118%,106%,83.6%,83.1%,–,85.6%,34%,58.7%,154%,76.2%,93.7%
c1ccc(Cn2cc3c(c2)-c2oncc2CC3)cc1,39.3%,8.25% (active),36.4%,25.1%,64.1%,13.5%,34.9%,-23.8% (active),1.9% (active),0.523% (active),42.1%,82.9%,-34.7% (active),9.28% (active),4.68% (active),13.6%,18.8%,–
C=CCn1c(C)nc2ccc(Nc3nc(Nc4ccc5nc(C)n(CC=C)c5c4)c4ccccc4n3)cc21,-57.2% (active),-43.3% (active),-48.6% (active),25.1%,-93.3% (active),-63.7% (active),-47.5% (active),-95.4% (active),-41.4% (active),53.5%,-91% (active),–,-78% (active),-97.8% (active),-52.7% (active),-84.8% (active),-87.9% (active),-80.5% (active)
COc1ccc(OC)c(Nc2nnc(-c3ccc(O)c(OC)c3)o2)c1,52.4%,75%,83.6%,70%,63.1%,53.4%,19.9%,70.6%,39.6%,68.7%,43.9%,79.4%,85%,63.8%,90.6%,20.4%,77.7%,–
COc1ccc(F)cc1/C=C/C(=O)/C=C(/C=C/c1cc(F)ccc1OC)OB(F)F,-0.793% (active),-13.5% (active),7.46% (active),48.9%,28.8%,97%,25%,1.71% (active),19.9%,19.8%,36.4%,33.7%,2.57% (active),0.9% (active),104%,73.6%,29.2%,–

# Reference: PubChem BioAssay (NCI)
